According to the supplement of paper PMC6555819:

Assays:
Test in all cases: PBM binding z-score (relative to random genomic background probes); higher = stronger binding; sequences stand for … in GC…GCGATTGACAGCGTAGAATGAAGG
[1] = system: RARb homodimer (NR concentration 270 nM)
Procedure, shortened: (§1)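 Probes were double-stranded and carried 34-nt variable regions with direct-repeat seeds, single-nucleotide variants, half-site ablations and random human genomic background sequences, printed on custom Agilent 4×180K protein-binding microarrays. Arrays were incubated 1 h with ligand-free nuclear receptor dimers in PBS pH 7.4, 2% milk, 0.02% Triton X-100, 1 mM DTT, 0.2 mg/mL BSA and 0.4 mg/ml salmon testes DNA. Antibodies against each partner (one per run) detected binding, and scanned fluorescence was regression-normalized. Binding z-scores use the random background probes as reference.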

[2] = system: RARg:RXRa (NR concentration 270 nM, RXRa partner concentration 90 nM)
Procedure, shortened: as §1

[3] = system: RARg homodimer (NR concentration 270 nM)
Procedure, shortened: as §1

[4] = system: RXRa DBDmut IVT, anti-RXR (DBD mutation: RXRa K156A/R161A, NR concentration 90 nM)
Procedure, shortened: as §1

[5] = system: RXRa homodimer (NR concentration 180 nM)
Procedure, shortened: as §1

[6] = system: THRa:RXRa (NR concentration 90 nM, RXRa partner concentration 90 nM)
Procedure, shortened: as §1

[7] = system: THRa homodimer (NR concentration 90 nM)
Procedure, shortened: as §1

[8] = system: VDR homodimer (NR concentration 270 nM)
Procedure, shortened: as §1

Sequence	PBM binding z-score [1]	PBM binding z-score [2]	PBM binding z-score [3]	PBM binding z-score [4]	PBM binding z-score [5]	PBM binding z-score [6]	PBM binding z-score [7]	PBM binding z-score [8]
ATCTAAAGGTCGACGAGGTGAGTATACACCGTTT	3.05	4.38	4.38	1.52	4.1	3.82	0.836	1.29
TCATATAGGTAGAGGTGAAAGTCGAACGATATGA	1.04	1.18	1.11	0.392	1.77	1.41	-0.0362	0.0889
AGTACGAGGGCAATGAGTTGATAGCACGGGTGGC	1.2	1.06	1.62	2.1	0.711	1.07	-0.111	2.98
CGTCCAAGGTCAGAGACGTCAGTGAATGCCGAGT	3.39	4.24	4.6	2.62	3.33	3.24	1.49	1.24
CCGACTGGGGCAAGATTACCATAACGCACAGCCA	0.349	0.185	0.477	-0.0134	0.0853	-0.474	-0.565	-0.566
TCTAGGTGGTCACGGAGGTCACACACGACGGGTA	4.44	5.09	5.12	0.895	4.95	3.62	2.2	3.08
TTACCAAGGAGAAAGGTCGTTGATGCACGCCTTG	1.55	1.43	0.929	0.362	2.29	1.48	-0.13	1.17
CGTCAAAGTTCATCTAAGGTAACGTAAAGCACGC	4.35	5.77	6.43	5.14	4.66	5.26	2.52	5.45
CCTGCTAGGTCACTGGTCAGCTAAAGCAGCTCGC	3.08	3.82	4.65	1.68	2.59	2.7	0.97	0.123
CAAACTAGGTCACCGGAAGGTCAAAGTACGCATG	5.73	8.48	7.65	2.43	6.46	4.8	3.25	3.52
AACACAGGGTCACTAGGCCAGAGTAGGTACGAAT	3.3	5.06	4.83	2.79	5.24	3.3	1.02	2.44
ACAGACAGGGGATGAAGGTAACTCAGGCTATCAT	0.714	0.0982	0.418	0.422	0.188	0.765	0.491	-0.173
CGTCCAAGGTTAATGCTAGGTCAGTGAAAGCATT	3.14	4.63	2.64	1.27	1.78	3.44	1.31	0.435
GGAACGAGGGCATGCGAGTTGATAGCATGGCGAT	0.608	1.21	1.6	2.03	0.847	2.7	-0.777	1.97
TCTAGTTGGTCACGGAGGTCAAACACGACGGGTA	4.53	5.24	5.02	1.28	5.47	3.78	2.02	3.62
TCATATAGGTAAAGGTGAGAGTCGAACGATATGA	1.28	1.29	1.33	0.713	1.64	0.888	-0.508	-0.128
CGAACTAGGTCATTGACAGGACAGTGTATAGTAA	2.93	4.51	4.13	2.69	2.38	3.02	0.913	1.47
